# Test results reported in PubChem BioAssay (EPA / NIEHS).
# Where “and” joins values, the source holds several entries; their conditions need not be identical. Equal entries are not always repeated. Results filed as inconclusive are left out. A structure can be active in one record and inactive in another. Calls of active or inactive are those of the source. How the source made its calls, unless noted: active means hit-call score of the fitted dose curve at least 0.9, where 1 is the maximum; inactive means score below 0.9.
# Experiments:
# [1] = read-out: Intercellular Adhesion Molecule 1 (ICAM1), ICAM1 (gene 3383); assay: BSK_3C_ICAM1: BioMAP Diversity Plus: 3C Assay for Intercellular Adhesion Molecule 1 (ICAM1) Biomarker Activity (AID 2283003); conditions: primary human endothelial cells (HUVEC); actives raise or lower the signal
# Method in brief: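 Primary human umbilical vein endothelial cells in the BioMAP 3C system were exposed to chemicals for 24 h, then ICAM-1 was quantified by ELISA. Activity was fitted bidirectionally against the DMSO negative control baseline.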
# [2] = molecular target: human Retinoic Acid Receptor beta (RARb), RARB (gene 5915) (UniProt P10826); assay: ATG_RARb_TRANS: Attagene TRANS-FACTORIAL HepG2 Assay for human Retinoic Acid Receptor beta (AID 2283004; active means hit-call score of the fitted dose curve at least 0.9, where 1 is the maximum)
# Sequence of human Retinoic Acid Receptor beta (RARb), RARB (gene 5915) (P10826 whole entry, looked up, the tested form may be a part): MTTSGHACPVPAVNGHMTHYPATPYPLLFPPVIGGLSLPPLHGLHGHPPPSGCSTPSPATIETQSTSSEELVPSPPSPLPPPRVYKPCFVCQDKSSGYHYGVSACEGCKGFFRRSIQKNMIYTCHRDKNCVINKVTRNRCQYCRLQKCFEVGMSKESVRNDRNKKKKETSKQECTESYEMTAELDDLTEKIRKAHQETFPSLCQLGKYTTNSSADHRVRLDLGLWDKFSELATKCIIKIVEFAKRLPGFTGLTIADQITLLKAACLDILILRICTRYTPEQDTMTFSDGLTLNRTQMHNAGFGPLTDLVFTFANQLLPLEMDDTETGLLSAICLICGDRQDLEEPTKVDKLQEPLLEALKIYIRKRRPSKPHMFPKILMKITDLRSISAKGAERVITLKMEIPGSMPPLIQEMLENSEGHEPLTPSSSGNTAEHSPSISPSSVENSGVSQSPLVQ
# Method in brief: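 HepG2 cells transiently transfected with multiplexed GAL4-UAS reporter units expressing chimeric NR–Gal4 fusions; 24 h compound exposure. Reporter mRNA quantified by RT-PCR, 6-FAM labelling, HpaI digestion and capillary electrophoresis; gain-of-signal fitted against DMSO baseline.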
# [3] = BSK_3C_Proliferation: Cell Proliferation Assessment in the BioMAP Diversity Plus: 3C Assay (AID 2283006); conditions: primary human endothelial cells (HUVEC);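 on AC50: potency may reflect either rise or fall in cell number versus DMSO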
# Method in brief: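 Human umbilical vein endothelial cells were grown sub-confluent and exposed to chemical for 48 h, then fixed with 10% TCA and stained with 0.1% sulforhodamine B; absorbance at 560 nm gave relative cell number, fitted bidirectionally against DMSO baseline.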
# [4] = molecular target: Peroxisome proliferator-activated receptor gamma (Homo sapiens) (UniProt P37231); assay: ATG_PPARg_TRANS: Attagene TRANS-FACTORIAL HepG2 Assay for human Peroxisome Proliferator-activated Receptor-gamma (PPARg) (AID 2283007; active means hit-call score of the fitted dose curve at least 0.9, where 1 is the maximum)
# Sequence of Peroxisome proliferator-activated receptor gamma (Homo sapiens) (P37231 whole entry, looked up, the tested form may be a part): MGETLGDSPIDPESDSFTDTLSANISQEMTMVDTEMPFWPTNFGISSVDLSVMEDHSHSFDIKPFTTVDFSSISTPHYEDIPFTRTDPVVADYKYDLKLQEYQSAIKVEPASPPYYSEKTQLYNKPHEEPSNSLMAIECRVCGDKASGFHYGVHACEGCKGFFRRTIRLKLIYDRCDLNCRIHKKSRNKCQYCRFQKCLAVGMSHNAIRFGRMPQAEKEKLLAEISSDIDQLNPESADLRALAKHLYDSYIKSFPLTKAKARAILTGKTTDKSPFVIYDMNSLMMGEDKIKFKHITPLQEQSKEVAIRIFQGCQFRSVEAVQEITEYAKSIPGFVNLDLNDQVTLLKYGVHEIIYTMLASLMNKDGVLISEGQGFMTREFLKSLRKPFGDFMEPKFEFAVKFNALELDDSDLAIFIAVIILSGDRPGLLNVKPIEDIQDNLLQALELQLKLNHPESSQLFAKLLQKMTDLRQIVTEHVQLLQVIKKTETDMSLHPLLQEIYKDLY
# Method in brief: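 Transient transfection of HepG2 with GAL4-UAS-driven reporter units; chemical dosing 24 h; total RNA → oligo(dT) RT → PCR with reporter primers → 6-FAM primer extension → HpaI digest 2 h 37 C → capillary electrophoresis. Positive direction vs DMSO.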
# [5] = molecular target: human Retinoic Acid Receptor gamma (RARg), RARG (gene 5916) (UniProt P13631); assay: ATG_RARg_TRANS: Attagene TRANS-FACTORIAL HepG2 Assay for human Retinoic Acid Receptor gamma (RARg) (AID 2283009; active means hit-call score of the fitted dose curve at least 0.9, where 1 is the maximum)
# Sequence of human Retinoic Acid Receptor gamma (RARg), RARG (gene 5916) (P13631 whole entry, looked up, the tested form may be a part): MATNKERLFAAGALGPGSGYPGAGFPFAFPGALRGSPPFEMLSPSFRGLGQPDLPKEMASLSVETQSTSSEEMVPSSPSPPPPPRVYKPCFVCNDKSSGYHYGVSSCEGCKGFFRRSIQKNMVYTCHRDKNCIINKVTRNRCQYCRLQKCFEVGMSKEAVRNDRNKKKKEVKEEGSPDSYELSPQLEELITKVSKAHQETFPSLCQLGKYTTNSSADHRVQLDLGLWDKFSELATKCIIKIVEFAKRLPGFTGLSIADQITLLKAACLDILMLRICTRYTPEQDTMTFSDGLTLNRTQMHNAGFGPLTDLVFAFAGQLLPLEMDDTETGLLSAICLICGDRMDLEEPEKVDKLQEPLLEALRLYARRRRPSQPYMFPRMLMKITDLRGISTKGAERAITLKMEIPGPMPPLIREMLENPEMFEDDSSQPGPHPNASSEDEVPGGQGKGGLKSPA
# Method in brief: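 HepG2 cells transiently transfected with multiplexed reporter units expressing chimeric RARg-GAL4 and GAL4-UAS-driven reporters; 24 h compound exposure. Reporter mRNA quantified by RT-PCR with fluorescent labelling and capillary electrophoresis; gain-of-signal fitted relative to DMSO baseline.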
# [6] = molecular target: human RAR-related Orphan Receptor beta (RORb), RORB (gene 6096) (UniProt Q92753); assay: ATG_RORb_TRANS: Attagene TRANS-FACTORIAL HepG2 Assay for human RAR-related Orphan Receptor beta (RORb) (AID 2283010; active means hit-call score of the fitted dose curve at least 0.9, where 1 is the maximum)
# Sequence of human RAR-related Orphan Receptor beta (RORb), RORB (gene 6096) (Q92753 whole entry, looked up, the tested form may be a part): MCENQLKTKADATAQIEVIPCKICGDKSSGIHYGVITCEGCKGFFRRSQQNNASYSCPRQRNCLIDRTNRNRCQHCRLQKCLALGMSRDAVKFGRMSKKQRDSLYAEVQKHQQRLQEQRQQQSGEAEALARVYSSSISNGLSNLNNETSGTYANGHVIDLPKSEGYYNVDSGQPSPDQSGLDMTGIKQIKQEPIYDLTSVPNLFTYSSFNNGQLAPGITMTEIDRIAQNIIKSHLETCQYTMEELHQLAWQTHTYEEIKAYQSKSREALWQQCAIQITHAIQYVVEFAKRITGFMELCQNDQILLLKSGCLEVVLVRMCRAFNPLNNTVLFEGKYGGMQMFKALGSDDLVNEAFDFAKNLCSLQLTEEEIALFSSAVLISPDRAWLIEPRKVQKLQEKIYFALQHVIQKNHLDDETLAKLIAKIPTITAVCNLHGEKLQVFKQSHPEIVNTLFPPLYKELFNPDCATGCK
# Method in brief: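 HepG2 cells were transiently transfected with multiplexed GAL4-UAS reporter units expressing chimeric nuclear receptor–GAL4 proteins, then dosed for 24 h. Reporter mRNA was quantified by RT-PCR with fluorescent labelling and capillary electrophoresis; gain of signal was fitted relative to DMSO.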
# [7] = molecular target: human RAR-related Orphan Receptor gamma (RORg), RORC (gene 6097) (UniProt P51449); assay: ATG_RORg_TRANS: Attagene TRANS-FACTORIAL HepG2 Assay for human RAR-related Orphan Receptor gamma (RORg) (AID 2283011; active means hit-call score of the fitted dose curve at least 0.9, where 1 is the maximum)
# Sequence of human RAR-related Orphan Receptor gamma (RORg), RORC (gene 6097) (P51449 whole entry, looked up, the tested form may be a part): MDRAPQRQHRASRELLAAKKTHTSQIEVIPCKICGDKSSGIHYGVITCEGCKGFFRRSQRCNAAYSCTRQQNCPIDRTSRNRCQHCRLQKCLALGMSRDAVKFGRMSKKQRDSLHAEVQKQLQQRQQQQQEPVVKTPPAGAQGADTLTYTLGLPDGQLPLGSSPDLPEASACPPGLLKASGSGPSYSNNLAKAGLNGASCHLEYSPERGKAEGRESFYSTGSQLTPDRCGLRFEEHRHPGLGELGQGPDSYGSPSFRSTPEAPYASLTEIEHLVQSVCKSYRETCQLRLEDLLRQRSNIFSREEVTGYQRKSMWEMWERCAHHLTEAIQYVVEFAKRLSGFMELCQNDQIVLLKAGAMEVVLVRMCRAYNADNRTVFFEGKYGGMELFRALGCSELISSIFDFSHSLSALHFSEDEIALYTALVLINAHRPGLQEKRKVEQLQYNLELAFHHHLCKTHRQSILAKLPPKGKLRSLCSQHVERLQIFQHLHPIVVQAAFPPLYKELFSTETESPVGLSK
# Method in brief: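 Readout: reporter transcript induction (RT-PCR, fluorescent primer extension, capillary electrophoresis) after 24 h compound exposure of transiently transfected HepG2 cells carrying a RORg-Gal4 chimera and GAL4-UAS reporters; DMSO served as baseline, with increasing signal fitted.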
# [8] = molecular target: Retinoic acid receptor RXR-alpha (Homo sapiens) (UniProt P19793); assay: ATG_RXRa_TRANS: Attagene TRANS-FACTORIAL HepG2 Assay for human Retinoid X Receptor alpha (RXRa) (AID 2283012; active means hit-call score of the fitted dose curve at least 0.9, where 1 is the maximum)
# Method in brief: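 HepG2 cells transiently transfected with multiplexed GAL4-UAS reporter units and chimeric NR-GAL4 fusions, dosed 24 h. Reporter mRNA measured by RT-PCR, FAM labelling, HpaI digestion and capillary electrophoresis; gain-of-signal fitted relative to DMSO baseline.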
# [9] = molecular target: human Thyroid Receptor alpha (THRa1), THRA (gene 7067) (UniProt P10827); assay: ATG_THRa1_TRANS: Attagene TRANS-FACTORIAL HepG2 Assay for human Thyroid Receptor alpha (THRa1) (AID 2283014; active means hit-call score of the fitted dose curve at least 0.9, where 1 is the maximum)
# Sequence of human Thyroid Receptor alpha (THRa1), THRA (gene 7067) (P10827 whole entry, looked up, the tested form may be a part): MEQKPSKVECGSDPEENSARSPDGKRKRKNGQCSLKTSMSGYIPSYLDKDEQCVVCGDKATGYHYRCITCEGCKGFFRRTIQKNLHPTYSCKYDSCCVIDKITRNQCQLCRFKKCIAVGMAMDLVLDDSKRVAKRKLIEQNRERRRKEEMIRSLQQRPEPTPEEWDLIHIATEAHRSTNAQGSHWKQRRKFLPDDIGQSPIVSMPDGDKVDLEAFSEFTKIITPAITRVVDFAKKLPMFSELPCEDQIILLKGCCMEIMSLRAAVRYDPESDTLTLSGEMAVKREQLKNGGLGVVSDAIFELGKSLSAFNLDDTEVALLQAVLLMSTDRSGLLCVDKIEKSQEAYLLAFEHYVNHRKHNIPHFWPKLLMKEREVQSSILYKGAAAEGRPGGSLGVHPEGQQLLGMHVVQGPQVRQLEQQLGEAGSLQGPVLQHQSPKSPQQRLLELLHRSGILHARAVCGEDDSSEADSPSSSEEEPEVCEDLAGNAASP
# Method in brief: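 HepG2 cells transiently transfected with multiplexed GAL4-UAS reporter units for exogenous chimeric THRa1-Gal4; reporter mRNA measured 24 h after dosing by RT-PCR, 6-FAM labelling, HpaI digestion and capillary electrophoresis. Gain-of-signal fitted versus DMSO baseline.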
# [10] = read-out: E-selectin (Homo sapiens) (UniProt P16581); assay: BSK_3C_Eselectin: BioMAP Diversity Plus: 3C Assay for Eselectin Biomarker Activity (AID 2283015); conditions: primary human endothelial cells (HUVEC); actives raise or lower the signal;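 on outcome: cell surface E-selectin protein quantified by ELISA 24 h after dosing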
# Method in brief: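 Primary human umbilical vein endothelial cells (3C system) were dosed with chemical and cell-surface E-selectin measured by ELISA 24 h later. Bidirectional curve fitting used DMSO as negative control and baseline.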
# [11] = read-out: Interleukin-1 alpha (IL1a), IL1A (gene 3552); assay: BSK_BE3C_IL1a: BioMAP Diversity Plus: BE3C Assay for Interleukin-1 alpha (IL1a) Biomarker Activity (AID 2283016); conditions: primary human bronchial epithelial cells; actives raise or lower the signal
# Method in brief: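 Human primary bronchial epithelial cells (BE3C system) were dosed with compound and IL-1a measured by ELISA 24 h later. Activity was fitted bidirectionally against DMSO baseline; cytotoxicity was tracked in parallel cultures by SRB total-protein staining.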
# [12] = read-out: Monocyte Chemoattractant Protein-1 (MCP1), CCL2 (gene 6347); assay: BSK_3C_MCP1: BioMAP Diversity Plus: 3C Assay for Monocyte Chemoattractant Protein-1 (MCP1) Biomarker Activity (AID 2283017); conditions: primary human endothelial cells (HUVEC); actives raise or lower the signal
# Method in brief: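 Primary human umbilical vein endothelial cells (3C system) were exposed to test chemical for 24 h, after which MCP-1 was quantified by ELISA. Activity was fitted bidirectionally against DMSO as negative control and baseline.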
# [13] = read-out: Monocyte Chemoattractant Protein-1 (MCP1), CCL2 (gene 6347); assay: BSK_4H_MCP1: BioMAP Diversity Plus: 4H Assay for Monocyte Chemoattractant Protein-1 (MCP1) Biomarker Activity (AID 2283018); conditions: primary human endothelial cells (HUVEC); actives raise or lower the signal
# Method in brief: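 Human umbilical vein endothelial cells (4H system) dosed with chemical; MCP-1 measured by ELISA 24 h after dosing. Bidirectional curve fitting against DMSO negative control as baseline; parallel SRB total-protein staining tracks overt cytotoxicity.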
# [14] = read-out: Human Leukocyte Antigen - DR isotype (HLADR), HLA-DRA (gene 3122); assay: BSK_3C_HLADR: BioMAP Diversity Plus: 3C Assay for Human Leukocyte Antigen - DR isotype (HLADR) Biomarker Activity (AID 2283019); conditions: primary human endothelial cells (HUVEC); actives raise or lower the signal;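 further: ELISA of cell-surface HLA-DR on HUVEC 24 h after dosing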
# Method in brief: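 Primary human umbilical vein endothelial cells (3C system) were dosed with compound and cell-surface HLA-DR was quantified by ELISA at 24 h. Activity was fitted bidirectionally against DMSO as negative control and baseline.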
# [15] = read-out: Interleukin-8 (IL8), CXCL8 (gene 3576); assay: BSK_3C_IL8: BioMAP Diversity Plus: 3C Assay for Interleukin-8 (IL8) Biomarker Activity (AID 2283020); conditions: primary human endothelial cells (HUVEC); actives raise or lower the signal
# Method in brief: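 Primary human umbilical vein endothelial cells (3C system) were exposed to test chemical for 24 h, then IL-8 was quantified by ELISA. Responses were fitted bidirectionally against DMSO vehicle as baseline.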
# [16] = read-out: Monokine induced gamma interferon (MIG), CXCL9 (gene 4283); assay: BSK_3C_MIG: BioMAP Diversity Plus: 3C Assay for Monokine induced gamma interferon (MIG) Biomarker Activity (AID 2283021); conditions: primary human endothelial cells (HUVEC); actives raise or lower the signal
# Method in brief: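 Primary human umbilical vein endothelial cells in the 3C system were exposed to chemical for 24 h, after which MIG was quantified by ELISA. Activity was fitted bidirectionally against DMSO as negative control and baseline.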
# [17] = molecular target: Retinoic acid receptor alpha (Homo sapiens) (UniProt P10276); assay: ATG_RARa_TRANS: Attagene TRANS-FACTORIAL HepG2 Assay for human Retinoic Acid Receptor alpha (RARa) (AID 2283005; active means hit-call score of the fitted dose curve at least 0.9, where 1 is the maximum)
# Sequence of Retinoic acid receptor alpha (Homo sapiens) (P10276 whole entry, looked up, the tested form may be a part): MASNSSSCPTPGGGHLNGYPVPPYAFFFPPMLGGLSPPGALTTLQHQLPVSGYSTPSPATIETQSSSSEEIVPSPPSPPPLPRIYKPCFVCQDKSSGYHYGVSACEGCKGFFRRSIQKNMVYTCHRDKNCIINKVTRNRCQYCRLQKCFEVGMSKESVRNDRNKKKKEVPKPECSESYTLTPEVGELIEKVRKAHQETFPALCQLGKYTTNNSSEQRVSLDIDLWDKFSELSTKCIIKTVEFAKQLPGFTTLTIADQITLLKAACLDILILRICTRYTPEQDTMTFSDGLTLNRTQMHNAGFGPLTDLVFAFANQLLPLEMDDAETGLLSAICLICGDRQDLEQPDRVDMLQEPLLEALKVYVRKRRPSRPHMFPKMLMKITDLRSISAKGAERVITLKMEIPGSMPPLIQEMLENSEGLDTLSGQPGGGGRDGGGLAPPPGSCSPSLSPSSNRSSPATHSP
# Method in brief: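 HepG2 cells transiently transfected with multiple reporter units expressing chimeric RARα-GAL4 fusion, with GAL4-UAS-driven reporters. After 24 h compound exposure, reporter mRNA induction quantified by RT-PCR and capillary electrophoresis with fluorescent labeling; gain-of-signal fitted relative to DMSO control.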
# [18] = molecular target: Nuclear receptor subfamily 1 group I member 2 (Homo sapiens) (UniProt O75469); assay: ATG_PXR_TRANS: Attagene TRANS-FACTORIAL HepG2 Assay for human Pregnane X Receptor (PXR) (AID 2283008; active means hit-call score of the fitted dose curve at least 0.9, where 1 is the maximum)
# Sequence of Nuclear receptor subfamily 1 group I member 2 (Homo sapiens) (O75469 whole entry, looked up, the tested form may be a part): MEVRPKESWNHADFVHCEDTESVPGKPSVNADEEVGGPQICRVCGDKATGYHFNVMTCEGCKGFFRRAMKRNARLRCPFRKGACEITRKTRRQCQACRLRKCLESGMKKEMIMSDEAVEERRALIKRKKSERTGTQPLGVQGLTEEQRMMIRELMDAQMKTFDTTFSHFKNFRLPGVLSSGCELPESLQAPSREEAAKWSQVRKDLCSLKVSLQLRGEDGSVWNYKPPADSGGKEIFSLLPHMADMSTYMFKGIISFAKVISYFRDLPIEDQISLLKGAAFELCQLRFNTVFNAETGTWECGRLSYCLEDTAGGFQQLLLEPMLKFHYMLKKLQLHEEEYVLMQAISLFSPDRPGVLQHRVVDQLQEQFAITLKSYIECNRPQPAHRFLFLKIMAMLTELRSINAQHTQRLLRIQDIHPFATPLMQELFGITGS
# Method in brief: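 Fluorescence intensity of FAM-labelled, HpaI-digested reporter amplicons, separated by capillary electrophoresis, quantifies induction. HepG2 cells with PXR-Gal4 trans-reporter system were exposed 24 h; DMSO defines baseline.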
# [19] = molecular target: human Vitamin D Receptor (VDR), VDR (gene 7421) (UniProt P11473); assay: ATG_VDR_TRANS: Attagene TRANS-FACTORIAL HepG2 Assay for human Vitamin D Receptor (VDR) (AID 2283022; active means hit-call score of the fitted dose curve at least 0.9, where 1 is the maximum)
# Sequence of human Vitamin D Receptor (VDR), VDR (gene 7421) (P11473 whole entry, looked up, the tested form may be a part): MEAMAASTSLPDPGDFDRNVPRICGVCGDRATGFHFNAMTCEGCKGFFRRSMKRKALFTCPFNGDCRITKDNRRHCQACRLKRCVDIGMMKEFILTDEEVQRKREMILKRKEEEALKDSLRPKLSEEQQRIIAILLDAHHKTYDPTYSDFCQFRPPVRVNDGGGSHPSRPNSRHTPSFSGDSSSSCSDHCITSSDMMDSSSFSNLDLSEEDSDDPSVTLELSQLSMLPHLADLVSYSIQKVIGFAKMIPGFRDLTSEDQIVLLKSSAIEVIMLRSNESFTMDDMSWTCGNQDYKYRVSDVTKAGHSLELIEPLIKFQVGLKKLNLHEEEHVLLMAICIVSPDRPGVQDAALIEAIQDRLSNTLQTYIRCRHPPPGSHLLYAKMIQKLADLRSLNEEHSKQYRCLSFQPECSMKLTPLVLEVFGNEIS
# Method in brief: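 HepG2 cells were transiently transfected with multiple GAL4-UAS reporter units, so signal reflects exogenous chimeric receptor-Gal4 activity. After 24 h compound exposure, reporter mRNA was measured by RT-PCR, fluorescent labelling and capillary electrophoresis, fitted for gain of signal versus DMSO.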
# [20] = molecular target: human Retinoid X Receptor beta (RXRb), RXRB (gene 6257) (UniProt P28702); assay: ATG_RXRb_TRANS: Attagene TRANS-FACTORIAL HepG2 Assay for human Retinoid X Receptor beta (RXRb) (AID 2283013; active means hit-call score of the fitted dose curve at least 0.9, where 1 is the maximum)
# Method in brief: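 HepG2 cells transiently transfected with multiplexed reporter units driven by GAL4-UAS and exogenous chimeric NR-Gal4 proteins; treated 24 h. Reporter mRNA measured by RT-PCR, 6-FAM labelling and capillary electrophoresis; gain-of-signal fitted versus DMSO baseline.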
# Sequence of E-selectin (Homo sapiens) (P16581 whole entry, looked up): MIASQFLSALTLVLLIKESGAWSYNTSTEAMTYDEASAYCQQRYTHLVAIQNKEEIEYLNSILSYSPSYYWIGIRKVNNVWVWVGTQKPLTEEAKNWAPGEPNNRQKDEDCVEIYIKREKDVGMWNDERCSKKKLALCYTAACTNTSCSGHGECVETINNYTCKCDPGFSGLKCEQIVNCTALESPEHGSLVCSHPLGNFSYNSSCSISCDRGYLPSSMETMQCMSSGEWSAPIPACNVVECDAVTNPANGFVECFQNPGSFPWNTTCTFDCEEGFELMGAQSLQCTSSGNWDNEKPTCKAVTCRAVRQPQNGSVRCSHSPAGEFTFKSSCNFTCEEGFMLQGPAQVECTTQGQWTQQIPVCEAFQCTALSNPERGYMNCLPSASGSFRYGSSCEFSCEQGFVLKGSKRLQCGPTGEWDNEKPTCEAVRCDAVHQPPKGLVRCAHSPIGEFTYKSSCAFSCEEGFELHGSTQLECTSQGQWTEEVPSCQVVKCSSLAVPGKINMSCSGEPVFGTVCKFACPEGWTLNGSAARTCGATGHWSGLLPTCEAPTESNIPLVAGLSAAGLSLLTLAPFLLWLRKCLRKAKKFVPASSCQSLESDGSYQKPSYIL
structure (smiles),measurement,setting,value
O=P(O)(O)CCC(F)(F)C(F)(F)C(F)(F)C(F)(F)C(F)(F)C(F)(F)F,outcome,[1],inactive
same,outcome,[2],inactive
same,outcome,[3],inactive
same,outcome,[4],inactive
same,outcome,[5],inactive
same,outcome,[6],inactive
same,outcome,[7],inactive
same,outcome,[8],inactive
same,outcome,[9],inactive
same,outcome,[10],inactive
same,outcome,[11],inactive
same,outcome,[12],inactive
same,outcome,[13],inactive
same,outcome,[14],inactive
same,outcome,[15],inactive
same,outcome,[16],inactive
CN(CCO)S(=O)(=O)C(F)(F)C(F)(F)C(F)(F)C(F)(F)C(F)(F)C(F)(F)C(F)(F)C(F)(F)F,outcome,[1],inactive
same,outcome,[2],inactive
same,outcome,[17],inactive
same,AC50,[3],662 nM (active)
same,outcome,[3],inactive
same,outcome,[4],inactive
same,outcome,[18],inactive
same,outcome,[5],inactive
same,outcome,[6],inactive
same,outcome,[8],inactive
same,outcome,[9],inactive
same,outcome,[10],inactive
same,outcome,[11],inactive
same,outcome,[12],inactive
same,outcome,[13],inactive
same,outcome,[14],inactive
same,outcome,[15],inactive
same,outcome,[16],inactive
Clc1ccc(Nc2nnc(Cc3ccncc3)c3ccccc23)cc1,outcome,[1],inactive
same,outcome,[3],inactive
same,AC50,[4],26.9 µM (active)
same,AC50,[18],3.3 µM (active)
same,outcome,[5],inactive
same,outcome,[8],inactive
same,AC50,[10],2.36 µM (active)
same,AC50,[11],1.67 µM (active)
same,outcome,[12],inactive
same,outcome,[13],inactive
same,outcome,[14],inactive
same,outcome,[15],inactive
same,outcome,[16],inactive
same,outcome,[19],inactive
C[C@]12CC[C@@H]3c4ccc(O)cc4CC[C@H]3[C@@H]1C[C@@H](O)[C@@H]2O,outcome,[1],inactive
same,outcome,[2],inactive
same,outcome,[17],inactive
same,outcome,[3],inactive
same,outcome,[4],inactive
same,outcome,[18],inactive
same,outcome,[7],inactive
same,outcome,[8],inactive
same,outcome,[20],inactive
same,outcome,[9],inactive
same,outcome,[10],inactive
same,outcome,[11],inactive
same,outcome,[12],inactive
same,outcome,[13],inactive
same,outcome,[14],inactive
same,outcome,[15],inactive
same,outcome,[16],inactive
same,outcome,[19],inactive
COc1cc(OC)nc(NC(=O)NS(=O)(=O)Nc2ccccc2C(=O)N(C)C)n1,outcome,[1],inactive
same,outcome,[17],inactive
same,outcome,[3],inactive
same,outcome,[4],inactive
same,outcome,[10],inactive
same,outcome,[11],inactive
same,outcome,[12],inactive
same,outcome,[13],inactive
same,outcome,[14],inactive
same,outcome,[15],inactive
same,outcome,[16],inactive
CCCCCCCCCCCC,outcome,[1],inactive
same,outcome,[17],inactive
same,AC50,[3],36.1 µM (active) and 31 µM (active)
same,outcome,[4],inactive
same,outcome,[18],inactive
same,outcome,[5],inactive
same,outcome,[7],inactive
same,outcome,[8],inactive
same,AC50,[10],20 µM (active)
same,outcome,[10],inactive
same,AC50,[11],9.52 µM (active) and 8.11 µM (active)
same,outcome,[12],inactive
same,outcome,[13],inactive
same,outcome,[14],inactive
same,outcome,[15],inactive
same,outcome,[16],inactive
OCC(F)(F)C(F)(F)C(F)(F)C(F)(F)C(F)(F)C(F)(F)C(F)(F)C(F)(F)C(F)(F)C(F)(F)C(F)(F)F,outcome,[1],inactive
same,outcome,[2],inactive
same,AC50,[3],141 nM (active) and 224 nM (active)
same,outcome,[4],inactive
same,outcome,[18],inactive
same,outcome,[6],inactive
same,outcome,[7],inactive
same,outcome,[8],inactive
same,outcome,[20],inactive
same,outcome,[10],inactive
same,outcome,[11],inactive
same,outcome,[12],inactive
same,outcome,[13],inactive
same,outcome,[14],inactive
same,outcome,[15],inactive
same,outcome,[16],inactive
same,outcome,[19],inactive
